Measured values taken from the supplement of paper PMC10646978.
± gives the standard deviation.

What was measured:
Conditions in all cases: modulator concentration 10 µM
[1] = test system: RAW-Dual (murine macrophage reporter line); test: NF-kB reporter (SEAP) activity fold change vs agonist alone; higher = enhanced NF-kB activity
Method in brief: (§1)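 RAW-Dual murine macrophage reporter cells were seeded at 50 000 per well in 384-well plates and pre-incubated 1 hour at 37 °C with compound pin-transferred to 10 μM final. After 1 hour, a PRR agonist was added and cells incubated overnight. Supernatant NF-κB (SEAP, QUANTI-Blue, 620 nm absorbance) and IRF (Lucia luciferase, QUANTI-Luc, luminescence) signals were divided by the mean agonist-only control on the same plate to give fold change. Two replicate plates were averaged, with errors by propagation.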

[2] = test system: RAW-Dual (murine macrophage reporter line); test: IRF reporter (Lucia luciferase) activity fold change vs agonist alone; higher = enhanced IRF activity
Method in brief: as §1

[3] = test system: RAW-Dual (murine macrophage reporter line); test: viability score (confluency relative to resting cells, overnight) (fraction); higher = more viable, active = viable (0.7 or more)
Method in brief: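 In 384-well plates, RAW-Dual macrophages received compound at a final 10 μM overnight. Two confluency masks were then made with IncuCyte software from IncuCyte images of all imaged wells. The viability score is defined as confluency relative to resting cells. Passing the cutoff required both masks to lie above 70% of resting cells.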

[4] = agonist: CpG ODN 1826 0.5 ug/mL

SMILES | NF-kB reporter [1, 4] | NF-kB reporter ([1]; agonist: LPS 0.1 ug/mL) | NF-kB reporter ([1]; agonist: MPLA […]) | IRF reporter ([2]; agonist: 3'3'-cGAMP 10 ug/mL) | IRF reporter ([2]; agonist: LPS 0.1 ug/mL) | IRF reporter ([2]; agonist: MPLA […]) | viability score [3]
O=c1n(CCNS(=O)(=O)Cc2ccccc2)nc(C2CC2)n1-c1ccccc1 | 1.03 ± 0.052 | 1.08 ± 0.09 | 1.1 ± 0.074 | 1.03 ± 0.063 | 1.26 ± 0.08 | 1.22 ± 0.1 | 1.01 (active)
O=C(CC12CC3CC(CC(C3)C1)C2)N1CCCCC1 | 0.863 ± 0.064 | 0.99 ± 0.11 | 0.949 ± 0.056 | 1.1 ± 0.037 | 1.53 ± 0.1 | 1.23 ± 0.15 | 0.911 (active)
CC(C)(C)c1cc(CCC(=O)NN)cc(C(C)(C)C)c1O | 0.8 ± 0.066 | 0.816 ± 0.06 | 0.926 ± 0.096 | 0.519 ± 0.022 | 1.15 ± 0.12 | 1.24 ± 0.2 | 1.02 (active)
O=S(=O)(c1ccc(-n2cccn2)cc1)N1CC(n2cc(C3CC3)nn2)C1 | 1.01 ± 0.068 | 1.11 ± 0.1 | 0.939 ± 0.066 | 0.966 ± 0.076 | 1.21 ± 0.077 | 0.999 ± 0.085 | 0.993 (active)
O=C(Cn1c(C(F)(F)F)nc2ccccc21)c1ccc(OC(F)F)cc1 | 0.916 ± 0.086 | 1.07 ± 0.084 | 0.884 ± 0.062 | 1.06 ± 0.061 | 1.3 ± 0.15 | 1.02 ± 0.072 | 1.01 (active)
O=C(c1ccc(I)cc1)N(C1CCCCC1)C1CCCCC1 | 0.976 ± 0.1 | 1.03 ± 0.099 | 1.09 ± 0.056 | 0.832 ± 0.044 | 1.02 ± 0.13 | 1.18 ± 0.3 | 0.997 (active)
CC(=O)Nc1nnc(S(N)(=O)=O)s1 | 1.57 ± 0.56 | 1.08 ± 0.18 | 1.07 ± 0.11 | 0.941 ± 0.029 | 1.28 ± 0.32 | 0.921 ± 0.095 | 0.998 (active)
O=C(C=Cc1ccccc1)NC(NC(=S)Nc1ccc(Cl)cc1)C(Cl)(Cl)Cl (stereo unspecified) | 1.16 ± 0.11 | 0.783 ± 0.11 | 5.38 ± 0.2 | 0.404 ± 0.07 | 0.804 ± 0.036 | 1.74 ± 0.19 | 0.166 (inactive)
COC12C(COC(N)=O)C3=C(C(=O)C(C)=C(N)C3=O)N1CC1NC12 (stereo unspecified) | 1.35 ± 0.12 | 0.967 ± 0.083 | 1.18 ± 0.13 | 1.09 ± 0.075 | 1.32 ± 0.18 | 1.41 ± 0.28 | 0.969 (active)
CCN(CC)c1ccc(-c2noc(CN3CCSCC3)n2)cn1 | 0.986 ± 0.055 | 1.15 ± 0.099 | 0.902 ± 0.041 | 0.983 ± 0.059 | 1.15 ± 0.14 | 1.13 ± 0.37 | 1.01 (active)
C=CC(=O)N1CCC(Oc2cc3c(Nc4ccc(Cl)c(Cl)c4F)ncnc3cc2OC)CC1 | 0.879 ± 0.037 | 0.909 ± 0.095 | 1.05 ± 0.061 | 1.08 ± 0.064 | 1.36 ± 0.3 | 1.49 ± 0.48 | 0.97 (active)
N#Cc1cc2c(nc1N1CC(Cn3nc(C4CC4)ccc3=O)C1)CCC2 | 1.44 ± 0.078 | 1.21 ± 0.099 | 1.63 ± 0.24 | 0.866 ± 0.12 | 1.03 ± 0.17 | 1.18 ± 0.34 | 0.946 (active)
O=C(NCCCOc1cccc2cccnc12)c1cnccn1 | 1.03 ± 0.059 | 0.979 ± 0.094 | 0.998 ± 0.035 | 0.95 ± 0.036 | 1.01 ± 0.052 | 0.99 ± 0.1 | 1 (active)
